Test results from PubChem BioAssay (EPA / NIEHS).
The source made the active and inactive calls. How the source made its calls: active means hit-call score of the fitted dose curve at least 0.9, where 1 is the maximum; inactive means score below 0.9.

Tests used:
Conditions in all cases: mRNA level, 48 h; actives raise or lower the signal
[1] = read-out: Peroxisomal acyl-coenzyme A oxidase 1 (ACOX1) gene, ACOX1 (gene 51); assay: LTEA_HepaRG_ACOX1: Life Technologies and Expression Analysis (LTEA) Assay for Peroxisomal acyl-coenzyme A oxidase 1 (ACOX1) gene using HepaRG (AID 2283467)
In short: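 Differentiated human HepaRG cells were exposed in duplicate for 48 h in serum-free induction medium to eight half-log concentrations up to 100 uM in 0.5% DMSO. ACOX1 mRNA was then quantified by TaqMan qRT-PCR, normalized to ACTB, GAPDH and POLR2A.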

[2] = read-out: Alkaline Phosphatase, Placental (ALPP) gene, ALPP (gene 250); assay: LTEA_HepaRG_ALPP: Life Technologies and Expression Analysis (LTEA) Assay for Alkaline Phosphatase, Placental (ALPP) gene using HepaRG (AID 2283468)
In short: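 qRT-PCR readout of ALPP mRNA (Fluidigm TaqMan), normalized to ACTB/GAPDH/POLR2A, after 48 h chemical exposure of HepaRG cells; 8-point half-log series, top 100 uM, 0.5% DMSO vehicle. Bidirectional curve fit versus DMSO baseline.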

[3] = read-out: Bcl-2 (BAD) gene, BAD (gene 572); assay: LTEA_HepaRG_BAD: Life Technologies and Expression Analysis (LTEA) Assay for Bcl-2 (BAD) gene using HepaRG (AID 2283469)
In short: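 Differentiated human HepaRG cells in serum-free induction medium were exposed in duplicate for 48 h to eight concentrations (top 100 uM, half-log steps, 0.5% DMSO). BAD mRNA was quantified by qRT-PCR normalised to ACTB, GAPDH and POLR2A, with bidirectional fitting versus DMSO.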

[4] = read-out: Bcl-2 (BAX) gene, BAX (gene 581); assay: LTEA_HepaRG_BAX: Life Technologies and Expression Analysis (LTEA) Assay for Bcl-2 (BAX) gene using HepaRG (AID 2283470)
In short: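 HepaRG (human liver), 48 h exposure, duplicate wells. 8-pt curve, half-log from 100 uM, 0.5% DMSO. BAX transcript by TaqMan qRT-PCR; ACTB/GAPDH/POLR2A normalization; gain or loss vs DMSO baseline.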

[5] = read-out: adenosine kinase (ADK) gene, ADK (gene 132); assay: LTEA_HepaRG_ADK: Life Technologies and Expression Analysis (LTEA) Assay for adenosine kinase (ADK) gene using HepaRG (AID 2283471)
In short: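 HepaRG (human liver), 48 h chemical exposure, 8-pt half-log series, top 100 uM, 0.5% DMSO vehicle. Readout: ADK mRNA by qRT-PCR vs housekeeping genes; bidirectional curve fit relative to DMSO baseline.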

[6] = read-out: Apolipoprotein A-V (APOA5) gene, APOA5 (gene 116519); assay: LTEA_HepaRG_APOA5: Life Technologies and Expression Analysis (LTEA) Assay for Apolipoprotein A-V (APOA5) gene using HepaRG (AID 2283474)
In short: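 HepaRG, 48 h chemical exposure in serum-free induction medium, 8-pt half-log series (top 100 uM), 0.5% DMSO vehicle, duplicates. Readout: APOA5 mRNA by qRT-PCR, housekeeping-normalized; bidirectional fit vs DMSO baseline.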

[7] = read-out: Apoptosis regulator Bcl-2 (Homo sapiens) (UniProt P10415); assay: LTEA_HepaRG_BCL2: Life Technologies and Expression Analysis (LTEA) Assay for Bcl-2 gene using HepaRG (AID 2283475)
In short: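 HepaRG, plated 48 h then switched to serum-free induction medium; dosed 48 h, 8 conc. (max 100 uM, half-log steps), duplicate, 0.5% DMSO. Lysis in RLT, RNA isolated, TaqMan qRT-PCR for BCL2; ACTB/GAPDH/POLR2A normalisation; bidirectional fit vs DMSO.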

Caspase-3 (Homo sapiens) = Caspase-3 (Homo sapiens) (UniProt P42574); assay: LTEA_HepaRG_CASP3: Life Technologies and Expression Analysis (LTEA) Assay for cysteine-aspartic acid protease (CASP3) using HepaRG (AID 2283477)
Chain of Caspase-3 (Homo sapiens) (P42574 whole entry, looked up): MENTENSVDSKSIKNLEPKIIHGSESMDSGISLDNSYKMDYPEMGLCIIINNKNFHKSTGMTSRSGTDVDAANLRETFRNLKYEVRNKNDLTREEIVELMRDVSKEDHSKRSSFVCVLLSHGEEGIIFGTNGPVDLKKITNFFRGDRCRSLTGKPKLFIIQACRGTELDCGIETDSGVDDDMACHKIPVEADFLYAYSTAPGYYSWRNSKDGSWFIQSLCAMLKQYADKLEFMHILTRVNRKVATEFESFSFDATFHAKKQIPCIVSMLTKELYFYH
In short: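 HepaRG, 48 h exposure, 8 conc. (top 100 uM, half-log steps, duplicate), 0.5% DMSO vehicle; qRT-PCR of CASP3 transcript, housekeeping-normalised (ACTB/GAPDH/POLR2A); bidirectional curve fit vs DMSO baseline.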

[8] = read-out: Cytochrome P450 (CYP24A1), CYP24A1 (gene 1591); assay: LTEA_HepaRG_CYP24A1: Life Technologies and Expression Analysis (LTEA) Assay for Cytochrome P450 (CYP24A1) using HepaRG (AID 2283478)
In short: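 qRT-PCR read-out: CYP24A1 transcript levels normalized to three housekeeping genes, bidirectional curve fits against 0.5% DMSO baseline. Human HepaRG cells treated 48 h with chemicals at eight concentrations from 100 uM in half-log steps.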

[9] = read-out: Cytochrome P450 (CYP1A2), CYP1A2 (gene 1544); assay: LTEA_HepaRG_CYP1A2: Life Technologies and Expression Analysis (LTEA) Assay for Cytochrome P450 (CYP1A2) using HepaRG (AID 2283479)
In short: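 HepaRG, 48 h exposure, top 100 uM, half-log 8-pt, 0.5% DMSO vehicle, duplicates. Readout: TaqMan qRT-PCR of CYP1A2 mRNA, housekeeping-normalized (ACTB/GAPDH/POLR2A). Gain/loss fit relative to DMSO baseline.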

[10] = read-out: Cytochrome P450 (CYP2B6), CYP2B6 (gene 1555); assay: LTEA_HepaRG_CYP2B6: Life Technologies and Expression Analysis (LTEA) Assay for Cytochrome P450 (CYP2B6) using HepaRG (AID 2283481)
In short: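 Read-out is CYP2B6 mRNA by TaqMan qRT-PCR, normalized to three housekeeping genes and fitted bidirectionally against 0.5% DMSO baseline. Human HepaRG cells received test chemicals for 48 h, top concentration 100 uM, half-log dilutions.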

[11] = read-out: Cytochrome P450 2C19 (Homo sapiens) (UniProt P33261); assay: LTEA_HepaRG_CYP2C19: Life Technologies and Expression Analysis (LTEA) Assay for CYP2C19 using HepaRG (AID 2283482)
In short: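 HepaRG, 48 h chemical exposure, 8-pt half-log series from 100 uM in 0.5% DMSO, duplicates. Readout: CYP2C19 mRNA by TaqMan qRT-PCR, housekeeping-normalized. Bidirectional fit vs DMSO baseline; phenobarbital 1mM as induction control.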

CYP2C8 (gene 1558) = assay: LTEA_HepaRG_CYP2C8: Life Technologies and Expression Analysis (LTEA) Assay for CYP2C8 using HepaRG (AID 2283483)
In short: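 Differentiated human HepaRG cells were exposed for 48 h in serum-free induction medium to eight half-log concentrations up to 100 uM in 0.5% DMSO, in duplicate. CYP2C8 mRNA was measured by TaqMan qRT-PCR, normalized to ACTB, GAPDH and POLR2A, and fitted bidirectionally against DMSO.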

CYP2C9 (gene 1559) = assay: LTEA_HepaRG_CYP2C9: Life Technologies and Expression Analysis (LTEA) Assay for CYP2C9 using HepaRG (AID 2283484)
In short: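 Differentiated human HepaRG cells were exposed 48 h in serum-free induction medium to eight half-log concentrations up to 100 uM in 0.5% DMSO. CYP2C9 mRNA was measured by qRT-PCR, normalized to ACTB, GAPDH and POLR2A, and fitted bidirectionally against DMSO.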

CYP2E1 (gene 1571) = assay: LTEA_HepaRG_CYP2E1: Life Technologies and Expression Analysis (LTEA) Assay for CYP2E1 using HepaRG (AID 2283485)
In short: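 Human liver line HepaRG, plated 48 h, then serum-free induction medium + chemical x 48 h; 8-pt CRC from 100 uM, half-log, 0.5% DMSO, n=2. Readout: CYP2E1 mRNA qRT-PCR vs ACTB/GAPDH/POLR2A; bidirectional fit vs DMSO.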

CYP4A11 (gene 1579) = assay: LTEA_HepaRG_CYP4A11: Life Technologies and Expression Analysis (LTEA) Assay for CYP4A11 using HepaRG (AID 2283486)
In short: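 CYP4A11 transcript levels were quantified by TaqMan qRT-PCR after HepaRG human liver cells were treated for 48 hours with test chemicals (top 100 uM, half-log dilutions, 0.5% DMSO). Gain or loss of signal was fitted relative to DMSO.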

BCL2L11 (gene 10018) = assay: LTEA_HepaRG_BCL2L11: Life Technologies and Expression Analysis (LTEA) Assay for Bcl-2 (BCL2L11) gene using HepaRG (AID 2283473)
In short: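 HepaRG, 48 h exposure, 8-pt half-log series from 100 uM in 0.5% DMSO, duplicates; qRT-PCR (Fluidigm TaqMan) for BCL2L11, housekeeping-normalized; bidirectional curve fit relative to DMSO baseline.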

[12] = read-out: Bcl-2 (BID) gene, BID (gene 637); assay: LTEA_HepaRG_BID: Life Technologies and Expression Analysis (LTEA) Assay for Bcl-2 (BID) gene using HepaRG (AID 2283476)
In short: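 Transcript levels of BID, measured by qRT-PCR and normalized to three housekeeping genes, were fitted bidirectionally against DMSO controls. Cells were HepaRG, dosed 48 h at up to 100 uM.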

Measured: AC50

Chain of Cytochrome P450 2C19 (Homo sapiens) (P33261 whole entry, looked up): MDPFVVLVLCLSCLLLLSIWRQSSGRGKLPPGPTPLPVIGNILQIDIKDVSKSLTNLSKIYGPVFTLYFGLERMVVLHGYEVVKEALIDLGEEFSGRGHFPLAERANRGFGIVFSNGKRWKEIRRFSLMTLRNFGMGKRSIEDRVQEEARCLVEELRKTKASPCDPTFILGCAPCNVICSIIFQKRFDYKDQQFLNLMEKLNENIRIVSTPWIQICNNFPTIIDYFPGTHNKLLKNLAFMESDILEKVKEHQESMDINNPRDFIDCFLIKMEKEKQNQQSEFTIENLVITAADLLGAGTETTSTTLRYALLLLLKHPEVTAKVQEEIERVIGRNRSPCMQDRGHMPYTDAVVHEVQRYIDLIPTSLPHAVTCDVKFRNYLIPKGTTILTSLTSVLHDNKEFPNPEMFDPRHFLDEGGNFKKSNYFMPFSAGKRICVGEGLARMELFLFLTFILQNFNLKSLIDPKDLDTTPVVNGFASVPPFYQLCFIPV
Chain of Apoptosis regulator Bcl-2 (Homo sapiens) (P10415 whole entry, looked up): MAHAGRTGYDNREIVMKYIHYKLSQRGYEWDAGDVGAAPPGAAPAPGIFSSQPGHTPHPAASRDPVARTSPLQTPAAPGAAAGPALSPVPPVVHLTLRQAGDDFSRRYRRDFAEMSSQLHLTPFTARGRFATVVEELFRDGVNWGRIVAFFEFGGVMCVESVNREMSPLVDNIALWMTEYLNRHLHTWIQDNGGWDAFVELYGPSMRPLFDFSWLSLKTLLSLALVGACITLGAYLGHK

CC(c1ccc(O)cc1)(c1ccc(O)cc1)c1ccc(O)cc1
inactive: [3] | [4] | [6] | [7] | [8] | CYP2C8 (gene 1558) | CYP4A11 (gene 1579)
active: [1] 70.5 µM | [2] 895 nM | [5] 75.7 µM | Caspase-3 (Homo sapiens) 87.5 µM | [9] 21.8 µM | [10] 31.3 µM | [11] 29 µM | CYP2C9 (gene 1559) 50 µM | CYP2E1 (gene 1571) 80.5 µM

O=C(N[C@H]1CN2CCC1CC2)c1cc2ccoc2cn1
active: [9] 50 µM | [10] 50 µM
not listed: [12]
inactive: all other assays above

Cc1ccccc1CO[C@@H]1C[C@@]2(C(C)C)CC[C@]1(C)O2
active: [9] 76.3 µM | [10] 15.9 µM | [11] 32.5 µM | CYP2C8 (gene 1558) 50 µM | CYP2E1 (gene 1571) 50 µM
not listed: BCL2L11 (gene 10018) | [12]
inactive: all other assays above

CCC(C)(CC)c1cc(NC(=O)c2c(OC)cccc2OC)on1
active: [9] 10.3 µM | [10] 3.2 µM | [11] 2.36 µM | CYP2C8 (gene 1558) 3.26 µM | CYP2E1 (gene 1571) 15 µM | CYP4A11 (gene 1579) 26.2 µM
not listed: BCL2L11 (gene 10018) | [12]
inactive: all other assays above

Clc1ccc(C(Cl)(Cl)Cl)cc1
not listed: [12]
inactive: all other assays above

ClC(Cl)=C(c1ccc(Cl)cc1)c1ccc(Cl)cc1
active: [10] 1.59 µM | [11] 7.61 µM | CYP2C8 (gene 1558) 3.63 µM | CYP2E1 (gene 1571) 50.7 µM
not listed: BCL2L11 (gene 10018)
inactive: all other assays above
